# Source: article PMC5540273 (PLoS ONE, 2017)
# Legend:
# Settings in all cases: concentration: 1 μM, replicates: in singlicate; n = 1
# NEK11 = test system: NEK11
# NEK1 = test system: NEK1
# NEK2 = test system: NEK2
# NEK3 = test system: NEK3
# NEK4 = test system: NEK4
# NEK5 = test system: NEK5
# NEK6 = test system: NEK6
# NEK7 = test system: NEK7
# NEK9 = test system: NEK9
# NIK = test system: T1, NIK
# T1 construct: gene MAP3K14
# 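Further: KINOMEscan kinase panel screen.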
SMILES,%Inh (NEK11) [%],%Inh (NEK1) [%],%Inh (NEK2) [%],%Inh (NEK3) [%],%Inh (NEK4) [%],%Inh (NEK5) [%],%Inh (NEK6) [%],%Inh (NEK7) [%],%Inh (NEK9) [%],%Inh (NIK) [%]
Cc1ccc(NC(=O)c2ccnc(N3CCCCC3)c2)cc1-c1ccc(C(=O)NCC2CC2)cc1 [GW775610],0,0,0,4,0,0,0,8,20,15
Cc1cc(-c2ccnc(Nc3cccc(C#N)c3)n2)cc(C)c1O [GSK1440913],1,0,0,43,1,83,0,0,13,62
O=C(Nc1n[nH]c2nc(-c3cccc(O)c3)ccc12)C1CC1 [SB-711805],7,4,2,19,0,0,0,0,8,8
COc1ccc(C2=C(Nc3cccc(O)c3)C(=O)NC2=O)cc1 [SB-390766],19,0,0,18,5,34,0,0,0,6
CN1CCN(Cc2ccc(NC(=O)Nc3ccc(N(C)c4ccnc(Nc5ccc(CS(C)(=O)=O)cc5)n4)cc3)cc2)CC1.Cl [GW827654],19,45,0,16,24,98.3,3,30,49,0
N#Cc1cnc2cc(-c3cnc(CNCCN4CCOCC4)s3)ccc2c1Nc1ccc(Oc2ccccc2)cc1 [GW664114],25,0,82,20,1,0,0,0,17,0
Cn1cc(-c2ccc3c(c2)CCN3C(=O)Cc2cc(F)cc(F)c2F)c2c(N)ncnc21 [GSK2634140],38,7,84,0,32,8,18,0,8,26
CN(c1ccc2c(c1)nc(NCc1ccccc1)n2C)c1ccnc(Nc2ccc(CS(C)(=O)=O)cc2)n1.Cl [GW811603],0,0,0,20,0,0,60,8,55,33
O=C(O)C(F)(F)F.O=c1[nH]ccc2nc(N[C@@H]3CCNC3)nc(Nc3ccc4c(c3)S(=O)(=O)CC4)c12 [GSK2181306],0,6,46,8,16,0,3,5,19,77
Cl.N#CCc1ccc(Nc2nccc(Nc3ccc(Oc4ccccc4)cc3)n2)cc1 [GW639905],0,0,5,0,16,24,0,0,0,0
Fc1cc(Cl)ccc1Nc1ccnc2cc(-c3ccc(CN4CCSCC4)o3)ccc12 [GW560106],22,0,1,5,0,9,0,0,5,28
N#CC1(c2cccc(C(=O)Nc3cccc(Oc4ccc5nc(NC(=O)C6CC6)sc5n4)c3)c2)CC1,0,40,0,30,0,0,0,0,0,0
Nc1cccc(-c2ccc3c(N)n[nH]c3c2)c1 [GSK2193613],17,11,11,0,0,6,0,0,8,6
Cc1ccc(Nc2ccnc(Nc3ccc(C)c(F)c3)n2)cc1O.Cl [GW582868],3,0,1,10,7,4,0,0,0,10
O=C(O)C(F)(F)F.O=c1[nH]ccc2nc(N[C@@H]3CCNC3)nc(Nc3cc(Cl)cc(Cl)c3)c12 [GSK2188764],0,28,23,23,17,14,0,13,25,64
Cl.Cl.NC(CNC(=O)c1cc(Br)c(-c2ccnc3[nH]ccc23)s1)c1ccccc1 (stereo not drawn) [GSK1322949],0,54,0,5,0,16,0,0,23,11
COc1cc(Nc2ccnc3cc(-c4ccncc4)ccc23)cc(OC)c1OC.Cl [GW494610],8,0,0,0,0,5,1,0,4,0

SMILES,%Inh (NEK11) [%],%Inh (NEK1) [%],%Inh (NEK2) [%],%Inh (NEK3) [%],%Inh (NEK4) [%],%Inh (NEK5) [%],%Inh (NEK6) [%],%Inh (NEK7) [%],%Inh (NEK9) [%],%Inh (NIK) [%]
CN(c1ccc(F)c(NC(=O)c2cccc(OC(C)(C)C#N)c2Cl)c1)c1ccc2nc(NC(=O)C3CC3)sc2n1,0,3,0,7,1,0,0,8,5,0
CN(C)CCNS(=O)(=O)c1ccc(-c2ccnc3[nH]ccc23)cc1 [GSK977620],0,99.8,0,0,4,1,1,0,0,0
Cc1ccc(NC(=O)c2cccc(N3CCCCC3)c2)cc1-c1ccc(C(=O)NCC2CC2)cc1 [GSK1917008],0,27,16,11,23,12,0,13,35,68
Cl.Cl.NCC(NC(=O)c1cc(-c2cccnc2)c(-c2ccnc3[nH]ccc23)s1)c1ccccc1 (stereo not drawn) [GSK1323434],15,13,1,18,24,13,4,0,11,35
COc1cccc(NC(=O)NCCNc2ccnc(Nc3ccc(F)cc3)n2)c1 [GSK1379879],0,0,0,9,0,11,0,0,0,27
Nc1ncnc2scc(-c3ccc(NC(=O)Cc4cc(F)ccc4F)cc3)c12.O=C(O)C(F)(F)F [SB-731254-M],36,20,24,35,16,47,3,0,20,0
CC(C)(C)c1ccc(C(=O)Nc2cn3cc(-n4ccnc4)ccc3n2)cc1,0,0,0,35,0,13,2,0,3,0
Cc1ccc(NC(=O)c2ccc(Cl)c(Cl)c2)cc1-c1ccc(C(=O)Nc2ccncc2)cc1 [GSK1398460],0,16,2,16,0,0,0,0,7,0
COc1cccc(CC(=O)N2CCc3cc(-c4cn(C)c5ncnc(N)c45)ccc32)c1 [GSK2608899],49,21,74,4,44,24,18,11,25,0
O=C(Nc1c(F)cccc1F)c1cc(C(=O)c2ccccc2F)c[nH]1 [GSK1326180],16,0,0,0,0,0,0,0,5,0
CC(=O)Nc1cn2nc(Oc3cccc(NC(=O)c4cccc(C(F)(F)F)c4)c3)ccc2n1,0,0,0,8,0,8,3,0,0,0
Cc1cc(-c2c(-c3ccc(F)cc3)ncn2CCCN2CCOCC2)nc(N)n1 [SB-222517],0,33,0,25,0,0,9,0,0,12
Fc1cc(Cl)ccc1Nc1ccnc2cc(-c3ccc(CN4CCOCC4)o3)ccc12 [GW560109],0,0,13,0,15,1,0,3,0,4
Nc1ncc(-c2cn[nH]c2)c2scc(-c3ccc4c(c3)CCN4C(=O)Cc3ccccc3)c12 [GSK2593067],87,7,85,0,11,21,3,0,0,3
O=C(Nc1n[nH]c2nc(-c3ccccc3)ccc12)C1CC1 [SB-708999],36,0,0,2,5,49,24,0,7,18
CCn1cnc2c(NCc3ccccc3)ncnc21 [SKF-96418],0,0,0,24,0,0,0,0,0,32
